MITF inh = human MITF inhibition, primary screen | 650,000 tested, 0.91% active | AlphaScreen MITF homodimerization, bead proximity signal | O75030 | inhibition, % at 2.6 µM | AID 1259374; in the data active = inhibition above about 50%;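 note: 0% = vehicle wells with protein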
Target sequence (O75030 whole entry, looked up): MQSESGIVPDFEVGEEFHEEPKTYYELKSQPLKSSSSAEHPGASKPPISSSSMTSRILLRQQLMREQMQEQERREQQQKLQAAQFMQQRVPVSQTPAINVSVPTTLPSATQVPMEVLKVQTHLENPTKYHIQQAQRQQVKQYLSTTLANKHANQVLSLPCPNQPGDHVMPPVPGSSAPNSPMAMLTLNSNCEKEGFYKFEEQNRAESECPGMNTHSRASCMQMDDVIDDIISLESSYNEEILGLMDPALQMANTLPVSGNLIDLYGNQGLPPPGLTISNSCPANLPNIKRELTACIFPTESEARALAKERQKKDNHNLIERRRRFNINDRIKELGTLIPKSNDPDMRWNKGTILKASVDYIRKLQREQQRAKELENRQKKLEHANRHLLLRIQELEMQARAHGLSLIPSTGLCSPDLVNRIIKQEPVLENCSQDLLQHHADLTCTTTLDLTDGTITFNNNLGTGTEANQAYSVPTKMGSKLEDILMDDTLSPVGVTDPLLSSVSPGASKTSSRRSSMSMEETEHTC
GPR151 ag = activators of human GPR151; Q8TDV0; PathHunter beta-arrestin GPR151 cells, luminescence; activation, % at 11.2 µM; 650,000 tested, 1% active; AID 1508602; in the data active = activation above about 4.9%;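 note: 0% = median of compound wells and 100% = cells with positive control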
FBW7 act = human FBW7 E3 ligase activation, primary screen. AlphaScreen FBW7–phospho-cyclin E peptide binding, activator screen. Q969H0. 650,000 tested, 0.13% active. normalized activity (activation), % at 26.1 µM; in the data active = normalized activity above about 1.9%;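 note: purified mutant Fbw7 with reduced substrate affinity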
TEAD-YAP block = TEAD-YAP interaction inhibition. HEK-TIYL cells, TEAD-Gal4/YAP UAS-luciferase luminescence. inhibition, % at 9.12 µM. 640,000 tested, 1.4% active. AID 1259422; in the data active = inhibition above about 32%;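 note: 0% = median of test compound wells and 100% = reference inhibitor wells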
MITF confirm = human MITF inhibition, confirmation; shares compounds with MITF inh; AlphaScreen MITF homodimerization, biotin/His-MITF beads; inhibition, % at 2.6 µM; 4,700 tested, 16% active; AID 1259372;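 active = inhibition above a cutoff derived from the DMSO control wells, cut at about 28% in these data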;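 note: 0% = MITF dimer wells with DMSO only; inhibitors lower the bead chemiluminescence by keeping MITF from dimerizing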
AlphaScreen DR = counter-screen: compounds optically interfering with AlphaScreen | AlphaScreen optical interference counterscreen, cell-free | shares compounds with MITF inh | IC50, µM | 480 tested, 6% active; call rule not given here
AlphaScreen intf2 = counter-screen: compounds optically interfering with AlphaScreen | shares compounds with MITF inh | LysRS AlphaScreen counterscreen, signal interference, triplicate | inhibition, % at 2.6 µM | 4,700 tested, 7.6% active | AID 1259376;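 active = inhibition above a cutoff derived from the DMSO control wells, cut at about 30% in these data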
Active calls of the source: *; / = no result given. Only some compounds are listed: those with a hit (about 3.5% of all), similar ones and a draw of the others.

SMILES | MITF inh | GPR151 ag | FBW7 act | TEAD-YAP block | MITF confirm | AlphaScreen intf2 | others
COc1ccc(CNC(=O)c2c(O)c3c([nH]c2=O)CCCC3)cc1 | 51.2* | -1.5 | 0.7 | -3.7 | 7.5 | 15.0
Cn1cccc1CN1CCN(S(C)(=O)=O)CC1 | 22.2 | 0.3 | 0.0 | -8.5 | / | /
O=C(CN1C(=O)CCC1=O)Nc1nc(-c2ccc3c(c2)CCCC3)cs1 | 9.1 | 0.5 | 0.1 | -5.3 | / | /
CCN(CC)S(=O)(=O)c1ccc(F)c(C(=O)NCCN2CCOCC2)c1 | -0.7 | -0.2 | -0.1 | -0.2 | / | /
FC(F)(F)c1ccccc1CN1CCN(Cc2ccccn2)CC1 | 78.4* | 2.9 | 0.1 | 2.1 | -9.4 | 4.1
CCOC(=O)Cc1csc(SCc2cc(=O)n3cc(Br)ccc3n2)n1 | 3.8 | 0.1 | -0.1 | -5.6 | / | /
Cc1cc(OCCCN2CCN(C)CC2)ccc1C(C)C | 56.0* | 1.5 | 0.0 | 2.3 | -3.2 | 3.5
COc1cccc(CNc2cccc(C)c2)c1OC | 78.4* | 3.3 | -0.4 | 4.2 | 10.6 | 4.7
c1ccc(-c2nc(NC3CCCCC3)c3ccccc3n2)cc1 | 9.2 | 0.9 | 0.0 | 7.7 | / | /
Cc1cc(C)c(OCCCCN2CCNCC2)c(Cl)c1 | 70.2* | -0.9 | -0.1 | -9.9 | 4.8 | 0.0
COc1cc(/C=N/Nc2ccccc2[N+](=O)[O-])cc(Br)c1O | 9.3 | -5.2 | -0.5 | -54.3 | / | /
COc1cc(CN2CCN(c3ccc(F)cc3)CC2)cc(OC)c1OC | 23.9 | -0.3 | 0.0 | 7.4 | / | /
O=C1c2cccc(N3CCCC(C(=O)N4CCC[C@H]4CO)C3)c2C(=O)N1C1CCCC1 (stereo not given in full) | 4.1 | 1.7 | 0.1 | -30.9 | / | /
CS(=O)(=O)N1CCN(Cc2nc3ccccc3[nH]2)CC1 | 71.7* | -1.0 | -0.5 | -0.1 | 8.0 | 12.2
O=C(c1cccc2ccccc12)N1CCN(Cc2cccc([N+](=O)[O-])c2)CC1 | 75.6* | -0.2 | -0.2 | 5.8 | 14.0 | 18.3
O=C(Nc1nc2ccc3ccccc3c2s1)C1CC1 | 7.4 | 1.8 | 0.2 | 15.5 | / | /
COc1ccc(-c2ncc(C(=O)NCc3cccc(C(F)(F)F)c3)s2)cc1 | -0.1 | -2.6 | 0.1 | -1.6 | / | /
CCOC(=O)C1C(c2ccc(OCc3ccccc3)cc2)NC(=O)NC1(O)C(F)(F)F (stereo not given) | -0.2 | -0.8 | -0.2 | 9.4 | / | /
COc1ccc(CNC(=O)C(=O)NC2CCCC2)cc1 | 2.4 | 0.1 | -0.2 | -35.8 | / | /
CCOc1cc(CN2CCN(C(=O)c3cccc(F)c3)CC2)ccc1OC | 46.9 | 0.9 | 0.0 | 6.5 | / | /
CC(=O)c1c(C)oc2c1cc(NS(=O)(=O)c1ccc(Br)cc1)c1ccccc12 | 24.5 | -1.6 | 1.0 | 47.3* | / | /
Cc1cc(C)cc(NC(=O)COC(=O)c2cc[n+]([O-])cc2)c1 | -4.6 | -0.4 | 0.1 | 1.3 | / | /
COc1cccc(C(=O)N2CCN(Cc3ccncc3)CC2)c1 | 67.9* | -0.8 | -0.2 | -3.1 | 14.6 | 17.4
O=C(NCc1cccnc1)c1cccc(-c2cccs2)c1 | 54.9* | -1.8 | -0.2 | 1.9 | 45.3* | -2.3 | AlphaScreen DR=>6.64
COc1ccc2cc3c(N)nn(C(=O)c4cccc(Cl)c4)c3nc2c1 | -1.7 | -1.7 | -0.2 | -2.1 | / | /
SMILES | MITF inh | GPR151 ag | FBW7 act | TEAD-YAP block | MITF confirm | AlphaScreen intf2 | others
O=C(c1ccccc1)c1cccn1CC(=O)N1CCCCCC1 | 63.4* | 1.0 | 0.0 | 2.5 | 10.3 | 9.9
Nc1n[nH]c(C(=O)N/N=C/c2cccs2)n1 | 77.3* | 1.5 | -0.4 | -4.4 | 51.4* | 95.4*
OCCCNc1ccc2ncc(-c3ccccc3Cl)n2n1 | 85.4* | 2.0 | -0.1 | 8.0 | 12.6 | 17.3
Cc1cccn2c(=O)c(/C=C(\C#N)C(N)=O)c(Oc3ccc(Cl)cc3)nc12 | 7.8 | 1.4 | 0.1 | -3.3 | / | /
CC(=O)NS(=O)(=O)c1ccc(NC(=O)COc2ccc(C)cc2)cc1 | -12.3 | 1.0 | 0.0 | 0.5 | / | /
Cc1cc(C)c(OCCOCCN2CCN(C)CC2)c(Cl)c1 | 67.2* | 1.5 | -0.1 | -3.3 | 20.4 | 16.3
CCC(=S)N(CCc1ccc(OC)cc1)C1CC(=O)N(c2ccc(F)cc2)C1=O (stereo not given) | -1.6 | 0.0 | 0.0 | -4.1 | / | /
CC(=O)Nc1ncc(Cc2ccc(Cl)cc2)s1 | 1.7 | 1.9 | 0.1 | 11.1 | / | /
O=C(Nc1cccc(O)c1)/C(=C/c1ccc([N+](=O)[O-])cc1)NC(=O)c1ccccc1 | 52.2* | -0.4 | 0.1 | 5.6 | -9.0 | -1.6
COc1ccc(C(=O)N2c3ccccc3N3C(c4c(C)c(C)c(Cl)c(C)c4C)=NON23)cc1 | -0.8 | 0.9 | 0.1 | 9.0 | / | /
Nc1n[nH]c(CC(=O)N(Cc2ccco2)C2(C(=O)Nc3ccccc3)CCCCC2)n1 | 65.8* | -1.1 | 0.4 | -5.5 | 96.4* | 100.6*
O=C(O)c1cc(-c2ccco2)nc2ccc(Br)cc12 | 58.0* | -0.4 | -0.3 | -6.8 | 19.8 | 17.8
CN(c1ccc(Cl)cc1)S(=O)(=O)c1nnc(NC(=O)/C=C/c2ccccc2)s1 | 16.4 | -1.2 | 0.1 | -1.0 | / | /
O=C(CN1CCN(Cc2nc(-c3ccco3)cs2)CC1)NCCc1ccccc1 | 75.7* | -1.1 | -0.1 | 3.1 | 13.7 | 12.3
CCCS(=O)(=O)N1CCN(Cc2ccc(CC)cc2)CC1 | 50.8* | 1.2 | 0.0 | 13.7 | 1.9 | 8.0
O=C(c1ccccc1F)N1CCN(Cc2ccc(Cl)cc2)CC1 | 55.8* | -2.0 | 0.0 | 18.3 | 13.0 | 11.1
CN(CCc1ccccn1)Cc1ccncc1 | 82.6* | -1.2 | 0.2 | 3.0 | 1.8 | -0.6
COc1cc(/C=C2\C(=N)N3N=C(N4CCCC4)SC3=NC2=O)cc(OC)c1OC | 3.8 | -0.1 | -0.1 | 2.3 | / | /
COc1ccc(N(C(=O)COc2ccc(Br)cc2)S(=O)(=O)c2ccc(C)cc2)cc1 | 62.5* | 0.5 | 1.1 | -12.8 | -2.5 | 11.9
Cc1ccc(-n2nc(C)c(C=O)c2Cl)cc1 | -9.3 | -1.0 | -0.1 | -5.3 | / | /
COc1oc(-c2ccc(F)cc2)nc1C(F)(F)F | 54.5* | -1.7 | 0.3 | -1.1 | 8.7 | 13.6
COc1ccc(C2C(C#N)=C(N)OC3=C2C(=O)CC(C)(C)C3)c2ccccc12 (stereo not given) | 69.7* | -0.2 | 0.1 | 4.5 | 8.2 | 11.8
CC(C)c1ccc(OCCCCN2CCNCC2)cc1 | 61.9* | -1.7 | -0.3 | 11.4 | -2.2 | 11.5
Cc1nn2c(nc(N3CCCCCC3)c3ccccc32)c1C=O | 61.6* | 1.8 | 0.0 | -10.3 | 5.8 | 6.2
C=CCNCCOc1ccc(C(C)(C)C)cc1C | 51.0* | 0.7 | -0.1 | 9.6 | -11.6 | 5.5
O=C(NC(C(=O)O)C(O)c1ccccc1)c1ccc(Br)cc1 (stereo not given) | -11.8 | -1.4 | 0.1 | -6.3 | / | /
CCOC(=O)C1CCCCN1Cc1ccccc1C(F)(F)F (stereo not given) | 52.9* | -0.1 | 0.0 | -8.9 | -2.9 | 5.9

Screening results deposited in PubChem BioAssay by The Scripps Research Institute Molecular Screening Center.
